This note sets out measurements from PubChem BioAssay (NCATS).

A short description of assay [1]: qHTS profiling for inhibitors of Plasmodium falciparum proliferation (AID 504749).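 For activity, negative = inhibition: 0% = DMSO vehicle and full inhibition = artemisinin control.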 Note: nearly all actives have a fitted effect of over 60% in size. As to conditions: P. falciparum in erythrocytes, SYBR Green DNA, 72 h. A digest of the protocol:
(§1)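 P. falciparum-infected erythrocytes (0.3% parasitemia, 2.5% hematocrit final) were exposed to compounds for 72 h at 37 C in 5% CO2, then lysed with SYBR Green buffer overnight at room temperature; parasite DNA fluorescence was normalized to artemisinin and DMSO controls.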
Background: In qHTS, concentration-response curves come from the screen itself.

Another assay concerns 3D7. Described as above. As to conditions: P. falciparum in erythrocytes, SYBR Green DNA, 72 h; series mostly up to 28.7 µM. The procedure, abridged:
as §1

For another assay, the system named is 7G8. The description is as above. The following applies: P. falciparum in erythrocytes, SYBR Green DNA, 72 h; series mostly up to 28.7 µM. A digest of the protocol: as §1
The test system of a further assay is AA1029. The description is as above. The following applies: P. falciparum in erythrocytes, SYBR Green DNA, 72 h; series mostly up to 28.7 µM. The procedure, abridged: as §1
A further assay concerns AS120. The description is as above. The following applies: P. falciparum in erythrocytes, SYBR Green DNA, 72 h; series mostly up to 28.7 µM. The procedure, abridged: as §1
A further assay deals with ATS189. The description is as above. As to conditions: P. falciparum in erythrocytes, SYBR Green DNA, 72 h; series mostly up to 28.7 µM. A digest of the protocol: as §1
The subject of another assay is C2A. Described as above. As to conditions: P. falciparum in erythrocytes, SYBR Green DNA, 72 h; series mostly up to 28.7 µM. A digest of the protocol:
as §1

In a further assay the test system is CP185. The assay is described as above. The following applies: P. falciparum in erythrocytes, SYBR Green DNA, 72 h; series mostly up to 28.7 µM. A digest of the protocol:
as §1

Another assay has as its system ATS95. The assay is described as above. The following applies: P. falciparum in erythrocytes, SYBR Green DNA, 72 h; series mostly up to 28.7 µM. A digest of the protocol:
as §1

The mark [2] stands for this setting: at 28.7 µM (top of the series), parasite line A.
The mark [3] stands for this setting: at 28.7 µM (top of the series), parasite line B.

Results filed as inconclusive are left out. Values without a mark were called inactive. Active and inactive are the calls of the source. Calls come from the whole dose curve; as a rule, active = well fitted inhibition curve with a large enough effect; inconclusive = small, poorly fitted or top-dose-only effect; inactive = flat fitted curve, though single readings scatter.
Potency is the fitted concentration of half-maximal effect.

Take `CCC(C)(C)c1ccc(O)cc1`: the activity, negative = inhibition in assay [1] (setting [2]) was 2.92%; in assay [1] (setting [3]), 14.5%. The Potency result in the assay on 3D7, in the assay with 7G8, in the assay with AA1029, in the assay with AS120, in the assay with ATS189 and in the assay with C2A was “inactive” each time. Also, in the assay with CP185, the Potency entry was “inactive”.
Turning to `C=C(C)[C@H]1CN[C@H](C(=O)O)[C@H]1CC(=O)O`, the figures for the activity, negative = inhibition in assay [1] (setting [2]) and in assay [1] (setting [3]) were 3.91% and 11.4%, respectively. Further, the Potency result with 3D7, in the assay with AA1029, in the assay with AS120, in the assay on ATS189, in the assay with ATS95 and in the assay on C2A was “inactive” each time. Further, in the assay with CP185, the Potency result is “inactive”.
Consider `O=C(N/N=C/c1ccc([N+](=O)[O-])o1)c1cc([N+](=O)[O-])cc([N+](=O)[O-])c1O`, for which the Potency was 0.447 µM (active) in assay [1] (parasite line A); 0.0708 µM (active) in [1] (parasite line B); 0.891 µM (active) with 3D7; 0.1 µM (active) in the assay with AA1029; 0.141 µM (active) with AS120; 0.316 µM (active) with ATS189. The Potency is 0.0178 µM (active) with C2A and 0.0631 µM (active) in the assay on CP185. Also, in the assay on 7G8, the Potency entry is “inactive”.
On to `CCOP(=S)(OCC)Oc1ccc2c(C)c(Cl)c(=O)oc2c1`, for which the activity, negative = inhibition in assay [1] (setting [3]) was -25.9%. Besides, in the assay on C2A, the Potency entry is “inactive”.
Consider `COP(=S)(OC)Oc1ccc(SC)c(C)c1`, for which the activity, negative = inhibition in assay [1] (setting [2]) is 8.16%; in [1] (setting [3]) it was 12.2%. For the same molecule, the Potency entry in the assay with 3D7, in the assay with 7G8, in the assay on AA1029, in the assay on AS120, in the assay with ATS189 and in the assay on ATS95 was “inactive” each time. Further, the Potency entry in the assay on C2A and in the assay on CP185 was “inactive” throughout.
As for `C=CCN1C[C@H](C)N([C@H](c2ccc(C(=O)N(CC)CC)cc2)c2cccc(OC)c2)C[C@H]1C`, the Potency is 10 µM (active) in [1] (parasite line A) and 5.01 µM (active) in the assay on 7G8.
Consider `NC(=O)c1cc([N+](=O)[O-])cc([N+](=O)[O-])c1`, for which, in assay [1] (setting [3]), the activity, negative = inhibition is -21.3%. Further, the Potency in [1] (parasite line A) is 7.94 µM (active). The Potency result with AA1029, in the assay on AS120, with ATS95 and with C2A was “inactive” each time.
As for `CC(C)(C)NCC(O)c1cc(Cl)c(N)c(C(F)(F)F)c1` (stereo unspecified), the Potency in [1] (parasite line A) was 14.1 µM (active); in [1] (parasite line B) it was 4.47 µM (active); with 7G8, 4.47 µM (active); in the assay with AA1029, 7.94 µM (active); in the assay with AS120, 5.62 µM (active); with ATS189, 7.08 µM (active). Further, the Potency with C2A and with CP185 was 10 µM (active) in each case. The Potency result in the assay on 3D7 was “inactive”.
Turning to `COc1c2c(cc3c1OCO3)CCN(C)C2`, the activity, negative = inhibition was 4.79% in assay [1] (at 12.8 µM (top of the series), parasite line A) and 6.97% in assay [1] (at 12.8 µM (top of the series), parasite line B). In addition, the Potency result in the assay on 3D7, in the assay with 7G8, in the assay on AA1029, with AS120, in the assay with ATS189 and in the assay with ATS95 was “inactive” in each case. Besides, the Potency entry with C2A and with CP185 was “inactive” throughout.
As to `NNc1ccccc1`, the activity, negative = inhibition in [1] (setting [2]) was 7.49%. Besides, the Potency result in the assay with 3D7, in the assay with 7G8, with AA1029, in the assay on AS120, in the assay on ATS189 and in the assay with ATS95 was “inactive” in each case. Besides, the Potency entry with C2A and in the assay on CP185 was “inactive” each time.
On to `COP(=S)(OC)SCN1C(=O)c2ccccc2C1=O`, for which the activity, negative = inhibition was 6.4% in assay [1] (setting [2]) and 1.71% in assay [1] (setting [3]). The Potency entry in the assay with 3D7, with 7G8, in the assay on AA1029, in the assay with AS120, in the assay on ATS189 and with ATS95 was “inactive” throughout. For the same molecule, the Potency entry with C2A and with CP185 was “inactive” each time.
Regarding `CN1C(=O)NC(=O)C(C)(C2=CCCCC2)C1=O` (stereo unspecified), in [1] (setting [3]), the activity, negative = inhibition was 7.06%. The Potency entry in the assay on 3D7, in the assay on 7G8, with AA1029, in the assay on AS120, in the assay on ATS189 and in the assay with ATS95 was “inactive” in each case. In addition, the Potency entry in the assay with C2A and with CP185 was “inactive” each time.
As for `c1ccc2c(c1)sc1ccccc12`, the activity, negative = inhibition in assay [1] (setting [2]) is -4.2%. Further, the Potency result in the assay with 3D7, in the assay on 7G8, with AA1029, in the assay on AS120, in the assay with ATS189 and in the assay with ATS95 was “inactive” in each case. Also, the Potency result with C2A and in the assay on CP185 was “inactive” in each case.
For `NC(=O)CS(=O)C(c1ccccc1)c1ccccc1` (stereo unspecified), the activity, negative = inhibition in assay [1] (setting [2]) is 11.3%; in [1] (setting [3]), 9.97%. Further, the Potency result in the assay with 3D7, in the assay on AA1029, in the assay with AS120, in the assay on ATS189, in the assay on ATS95 and with C2A was “inactive” each time. In addition, the Potency result in the assay with CP185 was “inactive”.
Consider `COP(=S)(OC)Oc1ccc(S(=O)(=O)N(C)C)cc1`, for which the figures for the activity, negative = inhibition in assay [1] (setting [2]) and in assay [1] (setting [3]) were 14.2% and 1.31%, respectively. The Potency entry in the assay on 3D7, in the assay on 7G8, in the assay on AA1029, with AS120, in the assay with ATS189 and in the assay with ATS95 was “inactive” each time. Also, the Potency result with C2A and with CP185 was “inactive” in each case.
For the molecule `Clc1cccc(SC2CCNCC2)n1`, the activity, negative = inhibition is 12.4% in assay [1] (setting [2]) and 2.53% in assay [1] (setting [3]). Besides, the Potency result with 3D7, in the assay on AA1029, with AS120, in the assay on ATS189, in the assay on ATS95 and in the assay on C2A was “inactive” throughout. The Potency entry in the assay on CP185 is “inactive”.
On to `Cc1nnc2n1-c1ccc(Cl)cc1C(c1ccccc1)=NC2`, for which the activity, negative = inhibition is -6.67% in assay [1] (setting [2]) and 6.11% in assay [1] (setting [3]). In addition, the Potency result in the assay on AA1029, with AS120, with C2A and in the assay on CP185 was “inactive” each time.
Regarding `O=C1c2ccccc2C(=O)C1C(=O)C(c1ccccc1)c1ccccc1`, the activity, negative = inhibition is 4.21% in assay [1] (setting [2]) and -28% in assay [1] (setting [3]). Besides, the Potency entry with AA1029, in the assay with ATS189, in the assay with ATS95, in the assay with C2A and with CP185 was “inactive” throughout.
With `Nc1ccc([As](=O)(O)O)cc1`, the activity, negative = inhibition in [1] (setting [2]) was -20%; in assay [1] (setting [3]), -5.31%. In addition, the Potency result in the assay with 3D7, in the assay with AA1029, in the assay on AS120, with ATS189, in the assay on ATS95 and in the assay with C2A was “inactive” in each case. Moreover, the Potency entry with CP185 was “inactive”.
Regarding `O=C1c2ccccc2C(=O)c2ccccc21`, the values for the activity, negative = inhibition in assay [1] (setting [2]) and in assay [1] (setting [3]) were -2.68% and 6.43%, respectively. Moreover, the Potency with 7G8 was 5.01 µM (active). For the same molecule, the Potency entry in the assay on AA1029, in the assay on AS120, in the assay with ATS95, in the assay on C2A and in the assay on CP185 was “inactive” in each case.
